We go through 11 compounds from PubChem BioAssay (NCATS).

Experiment [1] relates to Zika virus NS2B-NS3 protease (linked construct). The experiment in a line: Primary screen NINDS Rhodamine qHTS for Zika virus inhibitors (AID 1347160). Note: potency is the fitted concentration of half-maximal effect; nearly all actives have a fitted effect of over 55% in size. Put shortly: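 Percent inhibition, normalized to uninhibited and enzyme-free controls, is fitted to a 4-parameter Hill equation. Fluorescence change comes from a 15-min cleavage of 1.5 microM bis-peptide Rhodamine110 substrate by 25 nM linked NS2B-NS3 at room temperature.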
On the technique in general: In qHTS, concentration-response curves come from the screen itself.

Experiment [2] can be described thus: SDT Cancer Cell Toxicity qHTS against the NCATS CANVASS Library (AID 1347365). Note: nearly all actives have a fitted effect of over 60% in size. Note: potency is the fitted concentration of half-maximal effect. In outline: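 Dispense 500 SDT cells per well; pin-transfer compounds; incubate 72 hr at 37C, 5% CO2, 95% RH; add CellTiterGlo and read luminescence.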
The nature of experiment [3]: qHTS for Activators of p53 Stress Response Pathway screened against the NCATS CANVASS Library (AID 1347388). Note: potency is the fitted concentration of half-maximal effect. Put shortly:
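p53RE-bla HCT-116 cells (4000/well) were pre-incubated for 5 h, then treated with compound (11 points) for 16 h at 37C. After 2 h with CCF4, the 460/530 nm ratio gave reporter activation; CellTiter-Glo measured viability.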

The subject of experiment [4] is Zika virus NS2B-NS3 protease (linked). The experiment is described as follows: 384 well plate NINDS AMC confirmatory qHTS for Zika virus inhibitors (AID 1347163). Note: potency is the fitted concentration of half-maximal effect; nearly all actives have a fitted effect of over 50% in size. In outline:
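Linked protease 5/30/60 nM final; cpds up to 1 mM final, ~15 min preinc. Substrate Ac-VKTGKR-AMC 30 microM final. RT, dark, 25 min; FI ex 355/em 460; normalized to no-enzyme/no-inhibitor ctrls.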

Experiment [5] has as its system Zika virus NS2B-NS3 protease (linked construct). The experiment is described as follows: 384 well plate NINDS Rhodamine confirmatory qHTS for Zika virus inhibitors (AID 1347164).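 Note: fluorescence from protease cleavage of Ac-LKRR-rhodamine 110 substrate; potency is the fitted concentration of half-maximal effect; nearly all actives have a fitted effect of over 65% in size.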 Put shortly:
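Enzyme (final 5/30/60 nM) + cpd (DMSO), ~15 min; add Ac-LKRR-Rd 10 microM final; 25 min RT, dark; FI ex 485/em 538; normalized to no-enzyme, no-inhibitor ctrls; aprotinin intraplate ctrl.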

Experiment [6] addresses Glutathione peroxidase 1 (Homo sapiens) (UniProt P07203). The experiment is described as follows: Primary qHTS Assay for Inhibitors of Recombinant Selenoprotein Glutathione Peroxidase 1 (GPX1) (AID 1845191). Note: % is set by controls: 0 for no effect and ±100 for the full control effect; nearly all actives have a fitted effect of over 65% in size. Put shortly:
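GR-coupled assay: compounds preincubated 30 min at room temperature with GPX1, then reaction started with CHP; final 10 nM GPX1, 1 mM GSH, 0.5 mM CHP, 0.5 mM NADPH, 100 nM GR, 0.01% BSA, pH 7.5 Tris buffer. NADPH fluorescence (340/450 nm) read at 0 and 15 min.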

Experiment [7] is described as follows: qHTS drug screen for cell cycle checkpoint inhibitors in PARPi-resistant BRCA-mutant ovarian cancer cell lines. (AID 1963452; calls by dose curve). Particulars: PEO1/OlaR viability, CellTiter-Glo luminescence, 96 h, stronger effect = lower value. In outline: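 PEO1, PEO4 and PEO1/OlaR ovarian cancer cells, 600 per well, exposed 96 h at 37C to a dilution series. Viability read by CellTiter-Glo luminescence, normalized to DMSO and empty wells; activity summarized as Z-AUC.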

The nature of experiment [8]: qHTS assay to identify inhibitors of the type 1 interferon - major histocompatibility complex class I in skeletal muscle: Counter screen cell viability and HiBit confirmation (AID 1347412). Note: % is set by controls: 0 for no effect and ±100 for the full control effect; nearly all actives have a fitted effect of over 60% in size. Particulars: iHSKM muscle cells + IFN-b, HiBiT or CellTiter-Glo, 24 h, at 45.9 µM (top of the series). Put shortly: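 Luminescence read-out: Nano-Glo HiBiT lytic signal from C-terminally HiBiT-tagged HLA-B in CRISPR-edited human myoblasts, plus CellTiter Glo ATP as viability counter screen. IFN-beta 4.0 ng/ml; 24 hrs treatment at 37 C, 5% CO2.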

The nature of experiment [9]: HEK-293 Cancer Cell Toxicity qHTS against the NCATS CANVASS Library (AID 1347355). Note: nearly all actives have a fitted effect of over 65% in size. Note: potency is the fitted concentration of half-maximal effect. In outline: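 qHTS cytotoxicity: compounds tested in 11 concentrations on 1000 seeded cells per well over 72 h; bortezomib served as control; signal from CellTiter-Glo luminescence.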
A short description of experiment [10]: Vero-766 cells viability qHTS against the NCATS CANVASS Library: Counterscreen for Zika virus inhibition assay (AID 1347394). Note: % is set by controls: 0 for no effect and ±100 for the full control effect; nearly all actives have a fitted effect of over 60% in size. Put shortly:
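Vero 766, no virus; 1000 cells/well; o/n attach; cpd 11-pt; 72 h, 37C, 5% CO2; CTG luminescence; cell-free media wells = 100% inhibition.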

Experiment [11] in a line: DH5-alpha competent E. coli microbial cell viability qHTS against the NCATS CANVASS Library (AID 1347377). Particulars: outcome: dose series up to 46.1 µM unless noted. Put shortly: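 Cell viability of competent DH5-alpha E. coli is scored from ATP content by luminescence. Cells sit overnight at 37C with compound across an 11-point concentration series.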
The nature of experiment [12]: Panc-1005 Cancer Cell Toxicity qHTS against the NCATS CANVASS Library (AID 1347349). Note: % is set by controls: 0 for no effect and ±100 for the full control effect; nearly all actives have a fitted effect of over 60% in size. Put shortly:
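Viability was assessed by adding CellTiter-Glo reagent to treated cultures and reading luminescence after 15min at room temperature. Treatment lasted 72 h at 37 degrees C/5% CO2, using an 11-point series on 1000 cells/well.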

A short description of experiment [13]: qHTS for Hypoxia signaling pathway (HIF-1) antagonists against the NCATS CANVASS Library (AID 1347374).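 For activity change, negative = inhibition: HRE-bla ME-180 cells stimulated with cobalt chloride to stabilize HIF-1alpha; % is set by controls: 0 for no effect and ±100 for the full control effect.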 Note: nearly all actives have a fitted effect of over 60% in size. Note: potency is the fitted concentration of half-maximal effect. Put shortly:
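HRE-bla ME-180 cells (2,000/well, 0.5% dialyzed FBS) were pre-incubated 5 h, then given an 11-point compound series plus CoCl2 (60 uM solution as added) for 17 h at 37C. CCF4 β-lactamase read (ex 405, em 460/530 nm) after 2 h at RT.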

Experiment [14] is described as follows: A2780 Cisplatin Sensitive Ovarian Cancer Cell Toxicity qHTS against the NCATS CANVASS Library (AID 1347353). Note: nearly all actives have a fitted effect of over 60% in size. Put shortly: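 Seventy-two-hour exposure of cisplatin-sensitive A2780 ovarian cells to an 11-concentration qHTS series; cytotoxicity is inferred from loss of ATPLite luminescence. Bortezomib titration served as positive control.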

The structures appear in SMILES notation. Inconclusive results are not listed. The source made the active and inactive calls. Unless noted, calls come from the whole dose curve; as a rule, active = well fitted curve in the direction sought with a large enough effect; inconclusive = small, poorly fitted or top-dose-only effect, or another doubt; inactive = no such curve, though single readings can be large; an effect the other way counts as inactive or inconclusive.

Glutathione peroxidase 1 (Homo sapiens), sequence (P07203 whole entry, looked up): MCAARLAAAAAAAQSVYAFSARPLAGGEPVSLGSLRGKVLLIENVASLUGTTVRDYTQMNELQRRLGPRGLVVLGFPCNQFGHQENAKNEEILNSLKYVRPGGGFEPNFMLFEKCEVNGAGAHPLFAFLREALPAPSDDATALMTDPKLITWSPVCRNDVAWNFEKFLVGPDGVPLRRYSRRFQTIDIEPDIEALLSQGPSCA

On to `O=C(OC[C@H]1O[C@@H](OC(=O)c2cc(O)c(O)c(O)c2)[C@H](OC(=O)c2cc(O)c(O)c(O)c2)[C@@H](OC(=O)c2cc(O)c(O)c(O)c2)[C@@H]1OC(=O)c1cc(O)c(O)c(O)c1)c1cc(O)c(O)c(O)c1`, for which the Potency in experiment [1] is 0.877 µM (active); in experiment [2], 23.5 µM (active); in experiment [3], 11.7 µM (active).

Turning to `COc1cc(C(=O)O)ccc1NC(=O)[C@@H]1N[C@@H](CC(C)(C)C)[C@](C#N)(c2ccc(Cl)cc2F)[C@H]1c1cccc(Cl)c1F`, the Potency in experiment [4] is 31.6 µM (active); in [5], 5.62 µM (active). Also, the Potency entry in experiment [6] was “inactive”. For the same compound, the Z-AUC was 2.81 (inactive) in experiment [7], 1.51 in experiment [7] (measured here: PEO1 parental Z-AUC) and 1.24 in experiment [7] (measured here: PEO4 Z-AUC). The values for the activity change, negative = inhibition in experiment [8] (HiBiT) and in experiment [8] (Viability) were -14.1% (inactive) and -6.71% (inactive), respectively.

As for `Cc1cc(O)cc2c1C(=O)c1c(O)cc(O)cc1C2=O`, the Potency result in experiment [9], in experiment [2], in experiment [3] and in [10] was “inactive” throughout.

As to `CC(C)=CCC[C@]1(C)[C@H]2CC(=O)[C@@]3(CO3)[C@@H]1C2`, the Potency result in [9], in [2], in experiment [3] and in experiment [10] was “inactive” each time. Further, the compound was classed as inactive in [11].

`O=Cc1ccc2n1C[C@]1(OC2)O[C@H](CO)[C@@H](O)[C@@H]1O`: the Potency entry in [12], in experiment [2], in [13], in experiment [3] and in experiment [10] was “inactive” each time.

As for `O=Cc1ccc2n1C[C@]1(C[C@H](O)[C@@H](CO)O1)OC2`, the Potency entry in experiment [9], in [2], in experiment [13] and in [3] was “inactive” in each case. The compound was called inactive in experiment [11].

Consider `COc1ccc(-c2oc3cc(OC)cc(OC)c3c(=O)c2O)cc1`, for which the Potency in experiment [9] is 18.7 µM (active); in experiment [13], 0.472 µM (active). Also, the compound was classed as inactive in experiment [11]. Besides, the Potency result in experiment [3] and in experiment [10] was “inactive” each time.

Turning to `CCC(C)=C1OC(=O)[C@H](C)[C@H](O)[C@H](Cc2cccnc2)NC(=O)C(NC(=O)c2ncccc2O)C(C)OC1=O` (some centres undefined), the Potency result in experiment [12] and in [9] was “inactive” in each case.

With `C=CC(C)(C)C(=O)[C@@H](C)[C@@H]1CC[C@@](C)(C=C)O1`, the Potency result in experiment [14], in experiment [9], in experiment [2], in experiment [13] and in experiment [3] was “inactive” each time. In addition, the result in experiment [11] was inactive.

Consider `C=C1C[C@]23C=CC(=O)[C@@](C)(CCCC(C)C(=O)N[C@@H](CO)C(=O)O)[C@@H]2C[C@@H]1CC3` (some centres undefined), for which the Potency entry in [12], in experiment [9], in [13] and in experiment [3] was “inactive” in each case.

With `C[C@@]12CCC[C@@](C)(C(=O)OP(=O)(O)OC[C@H]3O[C@@H](n4cnc5c(N)ncnc54)[C@H](O)[C@@H]3O)[C@H]1C[C@@H](O)[C@@]13C[C@@H](CC[C@@H]21)[C@](C)(O)C3`, the Potency entry in experiment [14] and in [9] was “inactive” throughout.
